Shown are actives, neighbours in structure and some others; about 11% of the full set was active somewhere.
ALDH1A1 inh – blocks purified human ALDH1A1 activity; Potency, µM (doses to about 75.3 µM), most hits filed as inhibitors; Purified ALDH1A1, NADH fluorescence, propionaldehyde substrate; 220,000 tested, 7.3% active; P00352
PNC inhibitor – blocks assembly of the perinucleolar compartment; 140,000 tested, 3.1% active; activity change (PNC), negative = inhibition, % at 10 µM; PC3M PTB-GFP, PNC prevalence imaging, 16 h; active compounds read low;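 active means readout at or below -70, meaning at least 70% loss of cells showing the perinucleolar compartment, a nuclear body marking cancer cells; inconclusive means readout between -30 and a set limit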
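Read-out is percentage of cells bearing a perinucleolar compartment, from automated 20x imaging of fixed, Hoechst-stained PC3M PTB-GFP cells. Cells were seeded 4 h, then exposed 16 h to compound (23 nl of library stock) in duplicate plates.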
HPGD block – HPGD (human) dehydrogenase inhibition; purified HPGD, NADH fluorescence kinetic, PGE2 substrate; Potency, µM, usual class: inhibitors; 150,000 tested, 4.3% active
Target sequence (P15428 whole entry, looked up): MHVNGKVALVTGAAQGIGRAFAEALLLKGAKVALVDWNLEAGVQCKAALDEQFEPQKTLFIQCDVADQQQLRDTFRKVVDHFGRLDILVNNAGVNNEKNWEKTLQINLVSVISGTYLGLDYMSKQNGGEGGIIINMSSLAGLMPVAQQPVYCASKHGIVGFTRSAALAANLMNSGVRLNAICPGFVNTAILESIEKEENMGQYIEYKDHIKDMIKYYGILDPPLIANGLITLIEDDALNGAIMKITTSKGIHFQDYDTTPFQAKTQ
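20 nM HPGD preincubated 15 min at room temperature with compound in 50 mM Tris-HCl pH 8, 0.01% Tween 20. Started with 1 mM NAD+ and 30 uM prostaglandin E2; NADH fluorescence (360/450 nm) read 5 times over 30-s intervals, last minus first.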
Large screens that a line does not name were inactive. Unless noted, the call rests on the fitted dose curve; in most records, active means well fitted inhibition curve with a large enough effect (not every such curve was filed as active); inconclusive means small, poorly fitted or top-dose-only effect, or another doubt; inactive means no such curve, though single readings can be large or run the other way.

CSc1ncnc2c1ncn2[C@@H]1O[C@@H](CO)[C@H](O)O[C@@H]1O	none (no result: PNC inhibitor)
CN(c1ccc(F)cc1)S(=O)(=O)c1ccc(Cl)c(C(=O)OCC(=O)NCc2ccco2)c1	none (no result: PNC inhibitor, HPGD block)
COc1ccc(C(=O)Nc2cc(Cl)ccc2OC(=O)c2ccc(OC)cc2)cc1	ALDH1A1 inh 1µM
CC(=O)Nc1ccc(N2CCc3c(C)c(C#N)c4nc5ccccc5n4c32)cc1	ALDH1A1 inh inconclusive
O=C(CCCc1c[nH]c2ccccc12)Nc1ccc(S(=O)(=O)Nc2ncccn2)cc1	none (no result: PNC inhibitor, HPGD block)
Cc1cccc(C)c1Nc1oc(-c2ccccc2)nc1-c1ccccc1	none (no result: PNC inhibitor)
NNC(=O)c1ccc(CN2CCCCC2)o1	none (no result: PNC inhibitor, HPGD block)
Cc1ccccc1C(=O)NC(=S)NCCc1ccccc1	ALDH1A1 inh 11.2µM
Cc1nc2cnccc2n1C	none (no result: PNC inhibitor, HPGD block)
COc1ccccc1-c1cc(C(=O)NCc2ccco2)no1	HPGD block 20µM
CCC(Cc1ccccc1)NC(=O)C1CCC(CNc2c(N3CCCC3)c(=O)c2=O)CC1 (stereo not given)	none
O=C(CCl)NC1CCCc2ccccc21 (stereo not given)	ALDH1A1 inh 3.2µM (no result: PNC inhibitor, HPGD block)
CCC(C(=O)OC)n1cnc2c(nnn2-c2cccc(Cl)c2)c1=O (stereo not given)	HPGD block 20µM
O=C(NC1CCCc2ccccc21)C1CCC(CNc2c(N3CCOCC3)c(=O)c2=O)CC1 (stereo not given)	none
CC(C)CC(=O)N1CCN(S(=O)(=O)c2ccc(Cl)cc2)CC1	none (no result: PNC inhibitor, HPGD block)
COc1cccc(N2CN(CCc3ccccc3)CNC2=S)c1	none (no result: PNC inhibitor, HPGD block)
COc1ccc(C(=O)N2CCC3(CCN(Cc4cc(C(F)(F)F)cc(C(F)(F)F)c4)CC3)CC2)cc1	none (no result: PNC inhibitor)
COc1ccc(C)cc1NC(=O)CN(c1ccc(F)cc1)S(C)(=O)=O	PNC inhibitor -94
CCCCC(=O)N1CCCC(C(=O)OCC)C1 (stereo not given)	none
N=C1S/C(=C\c2ccc(-c3cccc(Cl)c3)o2)C(=O)N1c1nccs1	HPGD block inconclusive
Cc1ccc(C)c(N=C2CCCN2Cc2ccccc2)c1C#N	PNC inhibitor -119
NC(=O)c1cc(Cc2ccccc2)sc1NC(=O)c1ccco1	ALDH1A1 inh 18µM, PNC inhibitor inconclusive, HPGD block 28µM
CCOC(=O)C1CCN(c2c(NCc3ccc(C(=O)NC(C)CC)cc3)c(=O)c2=O)CC1 (stereo not given)	ALDH1A1 inh inconclusive, HPGD block 5µM
CSc1nsc(/C=C/Nc2cccc(Cl)c2)c1C#N	ALDH1A1 inh 11µM
CCC1CCC(C(=O)NC(CCSC)C(=O)NCCN(CC(C)C)CC(C)C)CC1 (stereo not given)	none (no result: PNC inhibitor, HPGD block)
Cc1cc2c(cc1C)NC(c1cccnc1)C1=C(CC(C)(C)CC1=O)N2 (stereo not given)	PNC inhibitor inconclusive
CCOC(=O)C1(CCOC)CCN(Cc2ccc(C3CCCCO3)s2)CC1 (stereo not given)	none (no result: PNC inhibitor, HPGD block)
CC(=O)Nc1c(N)c2ccccc2oc1=O	none (no result: PNC inhibitor, HPGD block)
Cc1cc(C)cc(OCC(=O)OCc2nnc(-c3ccccc3)o2)c1	none (no result: PNC inhibitor, HPGD block)
S=C(N/N=C/c1ccccc1)N1CCOCC1	ALDH1A1 inh inconclusive
CN1CCN(C2=CC(=O)OC23CCCCC3)CC1	none
CC(C)Cn1c(N)c(-c2nc(C(C)C)c(C(=O)c3ccccc3F)s2)c(=O)n(C)c1=O	none (no result: PNC inhibitor, HPGD block)
Cc1c(C(=O)OCC(=O)Nc2c(C)n(C)n(-c3ccccc3)c2=O)oc2ccccc12	none (no result: PNC inhibitor, HPGD block)
COCCNc1ccc(N2C(=O)CCCC2=O)cc1[N+](=O)[O-]	none (no result: PNC inhibitor, HPGD block)
Cc1ccccc1NC(=O)c1csc2c1CCCC2	ALDH1A1 inh inconclusive, HPGD block 16µM
CCN(CC)S(=O)(=O)c1ccc2c(c1)c(C(=O)O)cn2C	none
N[C@@H](CSc1nc2ccccn2c1[N+](=O)[O-])C(=O)O	none (no result: PNC inhibitor)
COc1ccc(-n2c(=O)c(C)nc3cnc(Oc4ccccc4)nc32)cc1	ALDH1A1 inh 2.5µM (no result: PNC inhibitor)
COc1ccc(-c2n[nH]c(=S)n2-c2ccc3c(c2)OCCO3)cc1	HPGD block 25µM
CCOC(=O)c1c(NC(=O)CCC(=O)N2CCOCC2)sc2c1CC(C)(C)OC2	ALDH1A1 inh inconclusive, PNC inhibitor inconclusive
COc1ccc(C(=O)COC(=O)CNC(=O)c2ccc(OC)cc2)cc1	none (no result: PNC inhibitor, HPGD block)
CC(=O)N1C2(C=CC1(C)C(=O)NCc1cc(F)cc(C(F)(F)F)c1)CCCCC2 (stereo not given)	none (no result: PNC inhibitor)
COc1ccc(C)cc1N(CC(=O)N/N=C/c1ccc2c(c1)OCO2)S(C)(=O)=O	none (no result: PNC inhibitor, HPGD block)
CCOC(=O)C1CCN(c2c(NCCN3CCN(c4ccccc4)CC3)c(=O)c2=O)CC1	none
O=C(O)c1cc(=O)c2c(Cl)cc(Cl)cc2[nH]1	HPGD block 28.2µM (no result: PNC inhibitor)
CC(=O)c1cccc(NC(=O)c2ccoc2C)c1	none (no result: PNC inhibitor, HPGD block)
Cc1ccc2nc(-c3ccc(O)cc3)c(Nc3ccc4c(c3)OCCO4)n2c1	ALDH1A1 inh inconclusive, HPGD block inconclusive

From PubChem
